From PubChem BioAssay (Tox21) come the findings set out here.

Molecules are shown by their SMILES. Records with an inconclusive call do not appear. Active and inactive are the calls of the source. Unless noted, the call rests on the fitted dose curve.

Test [1] can be described thus: qHTS assay to identify small molecule antagonists of the sonic hedgehog signaling (Shh) pathway (AID 1259369). Further: nearly all actives have a fitted effect of over 45% in size. Further: potency means the concentration at half of the fitted maximal effect. The essentials:
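Screening used 3T3Gli1-Luc cells at 2,000 per well, compounds delivered in DMSO, and conditioned medium as agonist stimulus; plates incubated 24hr at 37 C and 5% CO2 before a 30min luciferase step.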

Test [2] deals with Estrogen receptor beta (Homo sapiens) (UniProt Q92731). Description: qHTS assay to identify small molecule agonists of the estrogen receptor beta (ER-beta) signaling pathway (AID 1259377; active means well fitted activation curve with a large enough effect in the signal ratio in the repeat runs, not every such curve was filed as active; the % refers to the signal ratio; further: potency means the concentration at half of the fitted maximal effect). A digest of the protocol: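 ER-beta-UAS-bla HEK293T (GripTite) cells carrying a UAS-driven beta-lactamase reporter, in medium with 2% charcoal-stripped FBS, were exposed to compounds for 16 hr at 37C; LiveBLAzer B/G FRET substrate was then added and fluorescence read after 2 hours at room temperature.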

The target is the same in test [3]. Description: qHTS assay to identify small molecule antagonists of the estrogen receptor beta (ER-beta) signaling pathway (AID 1259378; active means well fitted inhibition curve with a large enough effect in the signal ratio in the repeat runs, not every such curve was filed as active; the % refers to the signal ratio). The essentials: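 Antagonist mode: compounds added to beta-lactamase reporter HEK293T ER-beta-UAS cells stimulated with E2 (1nM final), 16 hr at 37C. LiveBLAzer B/G FRET substrate, 2 hours room temperature, fluorescence read-out.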

Test [4] in a line: qHTS assay to identify small molecule agonists of the androgen receptor (AR) signaling pathway in the presence of an antagonist - cell viability counter screen (AID 1259379; active means well fitted curve in the direction sought with a large enough effect in the repeat runs; an effect the other way counts as inactive or inconclusive; further: nearly all actives have a fitted effect of over 25% in size; further: potency means the concentration at half of the fitted maximal effect). A digest of the protocol:
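In MDA-kb2 cells (human breast carcinoma, MMTV-luciferase), compounds at 15 concentrations plus 3.0uM nilutamide; 16 hr, 37C, 0% CO2; CellTiter-Fluor fluorescence read for viability.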

Test [5] is described as follows: qHTS assay to identify small molecule agonists of the estrogen receptor beta (ER-beta) signaling pathway - cell viability counter screen (AID 1259380; active means well fitted curve in the direction sought with a large enough effect in the repeat runs; an effect the other way counts as inactive or inconclusive; further: nearly all actives have a fitted effect of over 30% in size; further: potency means the concentration at half of the fitted maximal effect). A digest of the protocol: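 Viability of ER-beta-UAS-bla HEK293T cells was determined by CellTiter-Glo luminescence following 16 hr treatment with test compounds at 37C.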
A short description of test [6]: qHTS assay to identify small molecule antagonists of the estrogen receptor beta (ER-beta) signaling pathway - cell viability counter screen (AID 1259382; active means well fitted curve in the direction sought with a large enough effect in the repeat runs; an effect the other way counts as inactive or inconclusive; further: series mostly up to about 92 µM; nearly all actives have a fitted effect of over 55% in size). A digest of the protocol: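 Tox21 10K library tested in qHTS format on ER-beta-bla HEK293T cells stimulated with 1nM E2; 16 hr treatment at 37C. Same-well CellTiter-Glo luminescence served as the cell viability measure.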

Test [7] concerns the target Estrogen receptor (Homo sapiens) (UniProt P03372). Briefly: qHTS assay to identify small molecule agonists of the estrogen receptor alpha (ER-alpha) signaling pathway in the presence of an antagonist (AID 1259383). Further: nearly all actives have a fitted effect of over 15% in size. Further: potency means the concentration at half of the fitted maximal effect. On activation: top concentration of the series differs between compounds. The essentials: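 In VM7Luc4E2 cells, 4,000 per well, compounds at 15 concentrations were co-incubated 22hr at 37C with 10.0nM final ICI-182,780. Luminescence from the stably transfected 4×ERE-luciferase reporter was recorded 30min after ONE-Glo addition.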

The nature of test [8]: qHTS assay to identify small molecule agonists or antagonists of the thyroid stimulating hormone receptor (TSHR) signaling pathway - wild type cell line counter screen (AID 1259384). A digest of the protocol: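 Counter screen in untransfected Hek293: compounds (15-point titration, triplicate) plus phosphodiesterase inhibitor Ro20-1724 added after 18 h plating; 30 min RT. Intracellular cAMP via competitive d2/cryptate immunoassay, 1 h incubation.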

Test [9] has as its target Thyrotropin receptor (Homo sapiens) (UniProt P16473). Briefly: qHTS assay to identify small molecule antagonists of the thyroid stimulating hormone receptor (TSHR) signaling pathway (AID 1259385). Further: nearly all actives have a fitted effect of over 20% in size. A digest of the protocol: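 Antagonist mode: compound-treated TSHR-expressing HEK293 cells were stimulated with 1.5 ng/mL TSH (final) in presence of Ro20-1724 for 30 min at RT. HTRF cAMP detection after 1 h; each compound tested at 15 concentrations, triplicate.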

The target of test [10] is Androgen receptor (Homo sapiens) (UniProt P10275). Briefly: qHTS assay to identify small molecule agonists of the androgen receptor (AR) signaling pathway in the presence of an antagonist (AID 1259381). Further: nearly all actives have a fitted effect of over 15% in size. A digest of the protocol: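 Here, 15-concentration compound series were pin-transferred onto MDA-kb2 MMTV-luciferase cells already dosed with nilutamide (3.0uM final). After 16hr at 37C, ONE-Glo was added and luminescence read 30min later at room temperature.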
Chain of Androgen receptor (Homo sapiens) (P10275 whole entry, looked up): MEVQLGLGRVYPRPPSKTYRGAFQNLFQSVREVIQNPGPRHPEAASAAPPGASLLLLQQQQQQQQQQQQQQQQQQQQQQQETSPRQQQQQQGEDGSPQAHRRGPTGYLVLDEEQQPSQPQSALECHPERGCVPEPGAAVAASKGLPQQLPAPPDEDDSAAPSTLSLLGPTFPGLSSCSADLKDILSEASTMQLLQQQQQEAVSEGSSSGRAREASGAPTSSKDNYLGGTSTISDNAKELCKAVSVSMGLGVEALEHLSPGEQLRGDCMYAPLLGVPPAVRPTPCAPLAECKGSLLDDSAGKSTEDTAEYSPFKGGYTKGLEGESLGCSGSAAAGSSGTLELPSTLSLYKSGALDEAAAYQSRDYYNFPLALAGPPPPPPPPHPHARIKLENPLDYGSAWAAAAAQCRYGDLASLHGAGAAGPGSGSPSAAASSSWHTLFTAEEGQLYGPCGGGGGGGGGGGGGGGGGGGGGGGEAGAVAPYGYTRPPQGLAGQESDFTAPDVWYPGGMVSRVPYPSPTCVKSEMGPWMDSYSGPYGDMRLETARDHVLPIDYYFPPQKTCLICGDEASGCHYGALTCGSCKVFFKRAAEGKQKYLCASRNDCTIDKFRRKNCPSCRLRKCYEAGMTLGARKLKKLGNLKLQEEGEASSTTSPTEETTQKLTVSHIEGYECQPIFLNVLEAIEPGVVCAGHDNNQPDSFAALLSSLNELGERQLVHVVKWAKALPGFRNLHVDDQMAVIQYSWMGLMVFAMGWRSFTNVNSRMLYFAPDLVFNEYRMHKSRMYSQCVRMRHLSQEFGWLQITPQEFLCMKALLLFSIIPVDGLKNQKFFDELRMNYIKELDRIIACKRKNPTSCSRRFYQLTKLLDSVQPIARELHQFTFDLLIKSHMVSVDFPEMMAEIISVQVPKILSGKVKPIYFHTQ

Chain of Thyrotropin receptor (Homo sapiens) (P16473 whole entry, looked up): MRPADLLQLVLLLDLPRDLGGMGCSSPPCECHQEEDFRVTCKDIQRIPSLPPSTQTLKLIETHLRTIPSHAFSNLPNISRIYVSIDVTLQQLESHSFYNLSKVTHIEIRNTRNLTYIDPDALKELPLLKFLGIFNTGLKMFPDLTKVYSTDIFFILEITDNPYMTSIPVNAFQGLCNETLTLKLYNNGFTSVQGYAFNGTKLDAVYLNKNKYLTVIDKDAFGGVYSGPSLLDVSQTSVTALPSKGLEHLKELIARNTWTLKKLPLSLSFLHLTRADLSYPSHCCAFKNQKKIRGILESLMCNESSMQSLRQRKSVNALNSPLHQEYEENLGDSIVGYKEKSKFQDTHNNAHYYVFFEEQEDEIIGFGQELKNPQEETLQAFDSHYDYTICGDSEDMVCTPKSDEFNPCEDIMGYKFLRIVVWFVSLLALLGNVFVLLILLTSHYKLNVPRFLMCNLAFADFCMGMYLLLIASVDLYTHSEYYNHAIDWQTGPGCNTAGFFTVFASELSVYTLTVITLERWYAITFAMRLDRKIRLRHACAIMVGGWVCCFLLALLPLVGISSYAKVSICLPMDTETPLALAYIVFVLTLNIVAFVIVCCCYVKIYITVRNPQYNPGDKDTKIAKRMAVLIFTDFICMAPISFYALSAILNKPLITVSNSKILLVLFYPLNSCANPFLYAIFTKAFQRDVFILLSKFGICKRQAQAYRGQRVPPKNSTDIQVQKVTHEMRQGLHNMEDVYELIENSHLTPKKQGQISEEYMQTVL
Chain of Estrogen receptor (Homo sapiens) (P03372 whole entry, looked up): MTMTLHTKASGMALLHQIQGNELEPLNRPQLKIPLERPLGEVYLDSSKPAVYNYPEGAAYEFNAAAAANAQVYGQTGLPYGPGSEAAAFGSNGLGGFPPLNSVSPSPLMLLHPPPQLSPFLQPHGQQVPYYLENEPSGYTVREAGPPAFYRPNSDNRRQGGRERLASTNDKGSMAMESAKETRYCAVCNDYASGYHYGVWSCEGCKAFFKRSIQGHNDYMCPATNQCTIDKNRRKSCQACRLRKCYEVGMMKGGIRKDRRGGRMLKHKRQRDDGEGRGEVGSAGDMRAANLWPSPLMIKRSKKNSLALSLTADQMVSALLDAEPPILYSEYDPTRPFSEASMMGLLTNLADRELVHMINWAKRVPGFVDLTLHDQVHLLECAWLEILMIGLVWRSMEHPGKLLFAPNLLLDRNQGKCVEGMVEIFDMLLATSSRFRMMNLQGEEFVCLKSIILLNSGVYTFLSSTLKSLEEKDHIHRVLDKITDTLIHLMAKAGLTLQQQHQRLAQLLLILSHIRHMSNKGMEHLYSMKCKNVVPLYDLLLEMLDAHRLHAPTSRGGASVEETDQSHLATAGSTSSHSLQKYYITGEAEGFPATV
Chain of Estrogen receptor beta (Homo sapiens) (Q92731 whole entry, looked up): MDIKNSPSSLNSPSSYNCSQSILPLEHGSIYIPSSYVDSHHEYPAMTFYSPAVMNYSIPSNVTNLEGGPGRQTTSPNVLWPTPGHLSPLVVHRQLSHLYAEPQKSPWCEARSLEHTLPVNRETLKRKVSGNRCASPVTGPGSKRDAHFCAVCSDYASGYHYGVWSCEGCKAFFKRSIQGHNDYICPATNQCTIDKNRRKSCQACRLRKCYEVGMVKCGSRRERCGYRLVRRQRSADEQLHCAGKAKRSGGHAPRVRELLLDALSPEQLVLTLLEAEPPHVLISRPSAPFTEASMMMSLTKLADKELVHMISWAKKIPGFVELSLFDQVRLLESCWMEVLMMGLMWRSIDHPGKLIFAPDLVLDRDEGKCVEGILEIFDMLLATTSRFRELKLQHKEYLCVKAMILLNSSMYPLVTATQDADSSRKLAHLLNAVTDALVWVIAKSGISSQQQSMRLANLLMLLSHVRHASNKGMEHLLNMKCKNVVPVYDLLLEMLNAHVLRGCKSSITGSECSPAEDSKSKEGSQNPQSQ

Consider `Cc1cc(C(C)(C)C)c(O)c(C)c1Cn1c(=O)n(Cc2c(C)cc(C(C)(C)C)c(O)c2C)c(=O)n(Cc2c(C)cc(C(C)(C)C)c(O)c2C)c1=O`, for which the Potency entry in [1], in test [2], in test [3], in test [4], in [5] and in test [6] was “inactive” in each case. In addition, the Potency result in test [7] and in test [9] was “inactive” in each case. Further, the molecule was classed as inactive in test [8].
Regarding `CC(C)(C)NSc1nc2ccccc2s1`, the Potency result in test [1], in test [2], in [3], in test [4], in test [5] and in test [7] was “inactive” in each case. Further, the Potency result in test [9] was “inactive”. Further, the outcome in test [10] and in [8] was inactive.
Turning to `C=C(C)c1cccc(C(=C)C)c1`, the Potency result in test [1], in test [2], in [3], in test [4], in [5] and in test [6] was “inactive” in each case. The Potency entry in [7] and in test [9] was “inactive” in each case. Further, the molecule was classed as inactive in test [8].
With `COC(C)=O`, the Potency result in [1], in [2], in [3], in test [4], in [5] and in test [6] was “inactive” each time. Besides, the Potency result in test [7] is “inactive”.
For `Clc1sc(Cl)c(Cl)c1Cl`, the Potency result in test [1], in test [2], in test [3], in [4], in test [5] and in test [6] was “inactive” each time. The Potency entry in [7] and in test [9] was “inactive” each time. In addition, the result in test [10] and in test [8] was inactive.
For `O=C(O)Cc1ccccc1Nc1c(Cl)cccc1Cl`, the Potency entry in [1], in test [2], in test [3], in test [4], in test [7] and in test [9] was “inactive” in each case. The Potency in [5] is 13.7 µM (active). Also, the outcome in [10] and in [8] was inactive.
Consider `O=C(O)[C@H](O)[C@@H](O)[C@H](O[C@@H]1O[C@H](CO)[C@H](O)[C@H](O)[C@H]1O)[C@H](O)CO`, for which the Potency entry in test [1], in [2], in test [3], in test [4], in test [5] and in [6] was “inactive” in each case. Moreover, the Potency result in [7] and in test [9] was “inactive” in each case. Besides, the molecule was called inactive in test [8].
Consider `C#C[C@]1(O)CC[C@H]2[C@@H]3[C@H](C)CC4=C(CCC(=O)C4)[C@H]3CC[C@@]21C`, for which the Potency in [1] is 29.8 µM (active); in test [2], 0.188 µM (active); in test [7], 0.0841 µM (active). Further, the Potency result in test [3], in [4], in test [5] and in [6] was “inactive” throughout.
Take `CNc1ccc([N+](=O)[O-])cc1`: the Potency result in test [1], in test [2], in test [3], in [5], in [6] and in test [7] was “inactive” each time. For the same molecule, the Potency result in test [9] was “inactive”. Also, the Potency in [4] was 48.7 µM (active). The result in test [10] and in [8] was inactive.
For `CC(C)(C)C1CCC(=O)CC1`, in test [1], the Potency was 30.6 µM (active). Also, the Potency entry in [2], in [3], in [4], in test [5], in test [6] and in test [7] was “inactive” each time. Also, the Potency result in test [9] is “inactive”. Further, in test [8], the outcome was inactive.
For the molecule `CCOC(=O)NNc1ccc(N(CC)CC(C)O)nn1` (centres undefined), the Potency entry in [1], in test [2], in test [3], in test [4], in test [5] and in test [6] was “inactive” throughout. Also, the Potency entry in test [7] and in [9] was “inactive” each time. In addition, the call in test [8] was inactive.
Regarding `O=C(O)Cc1ccc2c(c1)C(=O)c1ccccc1CO2`, the Potency entry in test [1], in test [2], in test [3], in test [4], in test [5] and in [6] was “inactive” each time. The Potency result in [7] and in test [9] was “inactive” in each case. Further, the call in test [8] was inactive.
In the case of `O=C(Nc1ccc2c(O)c(N=Nc3ccc(N=Nc4ccc(S(=O)(=O)O)cc4)cc3)c(S(=O)(=O)O)cc2c1)c1ccccc1`, the Potency entry in test [1], in test [2], in [3], in test [5], in [6] and in [7] was “inactive” throughout. In addition, the Potency entry in test [9] is “inactive”. In addition, in [4], the Potency is 21.7 µM (active). Moreover, the outcome in test [8] was inactive.
Regarding `CC(CCc1ccccc1)NCC(O)c1ccc(O)c(C(N)=O)c1` (centres undefined), the Potency in [1] was 30.6 µM (active). For the same molecule, the Potency result in [2], in test [3] and in [4] was “inactive” throughout.
For `Cc1nc(-c2ccc(Cl)cc2)oc1COC(C)(C)C(=O)O`, the Potency entry in test [1], in [2], in test [3], in test [4], in [6] and in test [9] was “inactive” each time. The outcome in [8] was inactive.
In the case of `CC(C(=O)O)c1ccc2c(c1)[nH]c1ccc(Cl)cc12` (centres undefined), the Potency entry in [1], in test [2], in [3], in test [4], in test [7] and in test [9] was “inactive” in each case. Moreover, the Potency in test [5] is 29.8 µM (active). The outcome in test [8] was inactive.
With `COC(=O)c1ccccc1C`, the Potency entry in [1], in test [2], in test [3], in [4], in test [5] and in [6] was “inactive” in each case. Besides, the Potency result in [7] and in test [9] was “inactive” in each case. For the same molecule, the outcome in [8] was inactive.
With `CCC(=O)OC(=O)CC`, the Potency entry in test [1], in test [2], in [3], in test [4], in [6] and in test [9] was “inactive” throughout. Further, in [8], the call was inactive.
On to `O=C(O)c1cc(=O)c2ccccc2o1`, for which the Potency entry in test [1], in test [2], in [3], in [4], in [5] and in test [6] was “inactive” throughout. Also, the Potency entry in test [7] and in test [9] was “inactive” each time. The molecule was called inactive in [8].
For the molecule `OC[C@@H](O)[C@@H](O)CO`, the Potency entry in test [1], in test [2], in test [3], in test [4], in test [5] and in test [6] was “inactive” in each case. In addition, the Potency result in test [7] and in test [9] was “inactive” throughout. The molecule was classed as inactive in [8].
On to `CCN(CC)c1ccc2c(-c3ccc(S(=O)(=O)O)cc3S(=O)(=O)[O-])c3ccc(=[N+](CC)CC)cc-3oc2c1`, for which the Potency result in test [1], in test [2] and in [3] was “inactive” in each case. Moreover, the Potency in test [4] is 12.6 µM (active). Moreover, the outcome in test [10] was inactive.
On to `CCCCCCCC/C=C\CCCCCCCCN`, for which the Potency entry in test [1], in [2], in test [3], in test [4], in [5] and in test [7] was “inactive” each time. Moreover, in test [9], the Potency entry was “inactive”. In addition, the result in test [8] was inactive.
As for `CCC(CC)C(C)CCOC(C)=O` (centres undefined), the Potency entry in test [1], in [2], in [3], in test [4], in test [5] and in [9] was “inactive” in each case. In [8], the molecule was classed as inactive.
In the case of `CCc1ccc(Br)cc1`, the Potency entry in test [1], in [2], in test [3], in [4], in test [5] and in [7] was “inactive” in each case. For the same molecule, the Potency entry in test [9] was “inactive”. In test [8], the molecule was classed as inactive.
With `Cc1cccc2cccnc12`, the Potency result in [1], in test [2], in [3], in [4], in test [5] and in test [6] was “inactive” in each case. The Potency entry in test [9] was “inactive”. Moreover, the molecule was classed as inactive in test [8].
